We go through 47 molecules from PubChem BioAssay AID504444 (National Center for Advancing Translational Sciences (NCATS), 2011).

Screen size: about 360,000 compounds; about 7,500 (2.1%) were called active. Not shown: some 20% with an inconclusive outcome. The sample holds actives, similar compounds and a random draw of the others, so the mix is not that of the screen. A number with no mark means an inactive call. Calls come from the whole dose curve; as a rule, active = well fitted inhibition curve with a large enough effect; inconclusive = small, poorly fitted or top-dose-only effect, or effect the other way; inactive = flat fitted curve, though single readings scatter.
% is set by controls: 0 for no effect and ±100 for the full control effect; potency is the fitted concentration of half-maximal effect.

A short description of this assay: Nrf2 qHTS screen for inhibitors. Note: nearly all actives have a fitted effect of over 60% in size. The settings on record: A549 ARE-Fluc reporter, luciferase luminescence, 18-24 h; series mostly up to 46 µM; activity change, negative = inhibition: at the top concentration. An excerpt: NIH Molecular Libraries Probe Production Network [MLPCN]
NIH Chemical Genomics Center [NCGC]
Assay Provider: Shyam Biswal, Johns Hopkins University
Nrf2 is a transcription factor that maintains cellular redox homoestasis and protects cells from xenobiotics. Nrf2 binds to the antioxidant response element (ARE) to induce gene expression of a broad spectrum of genes that encode for antioxidants. […] Finding a small molecule that act as an inhibitor of Nrf2 function would represent a novel therapeutic target that could lead to improvement in survival of patients undergoing chemo- and/or radio- therapy.
This is the Nrf2 activity measured in the luminescent read.
1. Shibata, T., et al., Genetic Alteration of Keap1 Confers Constitutive Nrf2 Activation and Resistance to Chemotherapy in Gallbladder Cancer. Gastroenterology, 2008.
2. Sjoblom, T., et al., The consensus coding sequences of human breast and colorectal cancers. Science, 2006. 314(5797): p. 268-74.
NCGC Assay Protocol Summary:
A concentration-response assay was performed with A549 ARE_Fluc cells which are suspended in 5% FBS OPTI-MEM. Five uL were dispensed into 1536-well white TC-treated plate using the Kalypsys dispenser to achieve a density of 5000 cells/well in all columns except column 1. The plate is incubated at 37deg C at 5% CO2 for 2 hours before 23 nL of compounds are added with the Kalypsys pin tool equipped with a 1,536-pin array containing 10-nL slotted pins (FP1S10, 0.457-mm diameter, 50.8 mm long; V&P Scientific). The control compounds Budesonide and Staurosporine are both added at a concentration of 2mM and Budesonide is also added as a 1:10 titration, starting at 200uM, to achieve dose-response. After an 18-24 hour incubation at 37deg C at 5% CO2, 5ul of medium is added to column 1. Afterwards 1ul of 5x of CellTiter-Fluor (Promega) is added to every well. The plate is then incubated at 37deg C at 5% CO2 for 30 minutes before they are read on the ViewLux (Perkin Elmer) for a fluorescent read Ex=405(10)/Em=525(10) for a 3 second exposure, 2x binning, and high gain. Then 3 uL of 3x BugLite is dispensed into all wells and the plate is incubated at ambient room temperature for 15 minutes. Afterwards another ViewLux read is performed using the clear filter to get a luminescent read with the settings of 40 second exposure, 2x binning, and high gain. Cytotoxicity is assessed through the first fluorescent read and then biochemical activity against Nrf2 is measured in the luminescent read.
(In general: qHTS replaces the single test concentration by a dilution series.)
Consider `O=C(c1ccc2c(=O)n(Cc3ccco3)c(=S)[nH]c2c1)N1CCCC1`, for which the “activity change, negative = inhibition” value is -26.7%.
The same measure, in the same setting: with `COc1ccc(Oc2coc3cc(OC(=O)c4cncc(Br)c4)ccc3c2=O)cc1` the figure was -23.2%; with `CCCCCCCCNS(=O)(=O)CCNC1CCCCC1`, 17.5%.
As for `O=C(N/N=C/c1ccc(OC(=O)c2ccccc2Cl)cc1)c1ccc(O)cc1`, the “activity change, negative = inhibition” value is 0.134%.
Same read-out and setting: next, `CCc1ccc(CN(C)C(C)C(=O)Nc2ccc(S(=O)(=O)N3CCCC3)cc2)cc1` (configuration not stated): -9.67%; `Cc1noc(C)c1-c1ccc2ncnc(NCc3ccc(F)c(F)c3)c2c1`: -20.5%; `CCN(C(=O)c1ccc(Br)cc1)c1ccccc1`: -12.2%.
Take `CCOC(=O)c1ccccc1NC(=O)CSc1nc2c(sc(=S)n2CC)c(=O)[nH]1`: the “activity change, negative = inhibition” value is -13.5%.
On to `O=S(=O)(Nc1ccc2ccccc2c1)N1CCCCC1`, for which the “activity change, negative = inhibition” value is 21.5%.
Take `Cc1nnc(SCC(=O)N2CCN(c3ccccc3)CC2)n1-c1ccccc1`: the “activity change, negative = inhibition” value is -13.8%.
For `CCOC(=O)N1CCN(C(=O)COc2ccc(Cl)cc2C)CC1`, the “activity change, negative = inhibition” value is -6.92%.
Still for that read-out and setting: with `CCS(=O)(=O)c1ccc2oc(SCC(=O)N3c4ccccc4CC3C)nc2c1` (configuration not stated) the figure was -41.5%; with `CCOC(=O)C1=C(C)N(C[C@@H]2CC[C@@H](Cc3ccc(-c4ccccc4)cc3)O2)C(=O)NC1c1ccc([N+](=O)[O-])cc1` (some centres not stated), -22.3%; with `COc1cccc(OC2=NS(=O)(=O)c3ccccc32)c1`, 1.62% [at 65.3 µM].
Still for that read-out and setting: next, `Cc1ccc(C(=O)OCC(=O)NCc2cc(C)c(O)c(C)c2)cc1S(=O)(=O)N1CCCCC1`: 2.12%; `Cc1cccc(NC(=O)c2ccc(COc3ccccc3[N+](=O)[O-])o2)n1`: -18.1%.
For `O=C(Cn1cnc2c(OCc3ccccc3)ncnc21)NCc1nc2ccccc2[nH]1`, the “activity change, negative = inhibition” value was 4.45%.
`O=C(Nc1cccc(S(=O)(=O)Nc2ccc(Cl)cc2)c1)c1ccc2c(c1)OCCO2`: the Potency is 10.3 µM (active).
Take `O=C(NCc1cccnc1)c1ccc(CS(=O)(=O)c2ccc(Br)cc2)o1`: the Potency is 14.6 µM (active).
In the case of `NC(=O)C1(Nc2ccc(-c3ccccc3)cc2)CCCC1`, the “activity change, negative = inhibition” value was 8.22%.
In the case of `NC(=O)C1(Nc2ccc([N+](=O)[O-])cc2)CCCC1`, the “activity change, negative = inhibition” value was -7.2%.
Same read-out and setting: next, `CC(C)c1ccc(S(=O)(=O)Nc2ccc(O)c(Sc3nc4ccccc4s3)c2)cc1`: 9.38%; `O=C(CCc1ccccc1)NNC(=O)c1ccc(Br)cc1`: 3.41%.
For the molecule `CCc1cccc2c3c([nH]c12)C(CC)(CC(=O)O)OCC3` (configuration not stated), the Potency was 10.3 µM (active).
As for `Cn1nc(-c2ccccc2)c(CO)c1Sc1ccccc1`, the Potency is 25.9 µM (active).
As to `O=C(Nc1cccc(S(=O)(=O)N2CCOCC2)c1)C12CC3CC(CC(C3)C1)C2`, the “activity change, negative = inhibition” value was 1.01%.
As to `Cc1nn(Cc2ccc(F)cc2)c(C)c1NC(=O)c1noc2c1CCc1ccccc1-2`, the Potency was 20.6 µM (active).
Regarding `CCOC(=O)C1=CN(Cc2ccc(Br)cc2)S(=O)(=O)N(C)C1C` (configuration not stated), the “activity change, negative = inhibition” value was -21.3%.
On to `CC1CCCN(S(=O)(=O)c2ccc(C(=O)Nc3nnc(-c4ccncc4)o3)cc2)C1` (configuration not stated), for which the Potency is 8.2 µM (active).
For `COC(=O)[C@@]1(C)[C@H]2C(=O)N(Cc3ccccc3)C(=O)[C@H]2[C@H]2CN=C(SCC3CC3)N21`, the “activity change, negative = inhibition” value was 14.1%.
Same read-out and setting: next, `CCOC(=O)c1ccc(CSc2nnc3cc(C)c4ccccc4n23)cc1`: 15%; `COC(=O)c1ccc(C2CC(=O)Nc3cc(OC)c(OC)cc32)cc1` (configuration not stated): -22.5%.
Same read-out and setting: with `Cc1ccc(-c2nc3ccccn3c2Nc2c(C)cccc2C)o1` the figure was 3.18% [at 9.27 µM].
Regarding `CCCNC(=O)c1ccc(N2CCC3(CC2)CC(c2ccc(Cl)cc2)=NO3)c([N+](=O)[O-])c1`, the Potency is 23.1 µM (active).
Regarding `Cc1ccc2ccc3c(c2n1)NS(=O)(=O)c1ccccc1-3`, the Potency was 20.6 µM (active).
Regarding `Oc1ccc(/C=C/c2c(F)cccc2F)c2cccnc12`, the “activity change, negative = inhibition” value is 1.37%.
Still for that read-out and setting: next, `Cc1ccc(CNC(=O)C2CCCN(S(C)(=O)=O)C2)cc1` (configuration not stated): 1.71%.
Turning to `O=C(O)c1ccc(NC(=O)c2ccc(COc3ccc(Cl)cc3)o2)cc1`, the “activity change, negative = inhibition” value was 29.2%.
The same measure, in the same setting: next, `COc1ccc(Cl)cc1NC(=O)Cn1c(=O)c2ccccc2n2nncc12`: -1.31%.
On to `CCOc1ccc(N2C(=O)CC(N(CCc3ccc(OC)c(OC)c3)C(=S)Nc3ccccc3)C2=O)cc1` (configuration not stated), for which the Potency is 23.1 µM (active).
Regarding `CCOC(=O)c1cc(=O)c2ccc(OCc3ccccc3)cc2o1`, the “activity change, negative = inhibition” value is 0.81%.
On the same count and under the same terms, next, `COc1ccc(C2=NC(c3ccncc3)=Nc3ccc(Br)cc3N2)cc1`: -17.2%.
As to `COc1ccc2[nH]c3c(C)c4cc[n+](C)cc4c(C)c3c2c1`, the Potency was 8.2 µM (active).
With `NS(=O)(=O)c1ccc(NC(=O)CSc2nnc3c(n2)[nH]c2ccccc23)cc1`, the “activity change, negative = inhibition” value was 20.7%.
On the same count and under the same terms, next, `Cc1ccc(-c2cc(C(=O)Oc3ccccc3Cl)no2)cc1C`: 12.8%.
For the molecule `COc1ccc(OC)c(/C=C/C(=O)c2ccc3c(c2)OCO3)c1`, the “activity change, negative = inhibition” value is -2.43%.
Same read-out and setting: next, `CC(C)(c1ccccc1)c1ccc(OCCN)cc1`: 1.37%.
